Assay results as given in PubChem BioAssay AID1159580 (chemical genetic matrix, 2015).
Among all 5,500 compounds or so, about 2,000 (36%) were called active. Roughly 18% stayed inconclusive and do not appear here. Rule as the data show it: active = normalized growth mostly below about 0.91 (no sharp cut-off); inconclusive = no clear call, values can overlap the other calls; inactive = mostly above about 0.92. Some of the results follow.

Assay: chemical genetic growth profiling, strain panel (AID 1159580);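 also: tested at 20 µM; growth read once vehicle control cultures reached saturation at 30 °C; 1 = growth at the plate median or of vehicle wells; lower values mean less growth of the strain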
Conditions: S. cerevisiae deletion strains, growth OD

Measured: normalized growth

S=C(S)OC1CC2CC1C1CCCC21 (stereo not given)
inactive: locus YAL040C, strain CLN3, active compounds read low 1 | locus YCL061C, strain MRC1 (second series), active compounds read low 1.01 | locus YDR363W, strain ESC2, active compounds read low 1.02 | locus YER002W, strain NOP16, active compounds read low 1.01 | locus YGR078C, strain PAC10, active compounds read low 1 | locus YJR075W, strain HOC1, active compounds read low 1 | locus YMR307W, strain GAS1, active compounds read low 1.01 | locus YNL128W, strain TEP1, active compounds read low 1.01 | locus YNL175C, strain NOP13, active compounds read low 1.02 | locus YNL197C, strain WHI3, active compounds read low 1.03 | locus YNL224C, strain SQS1, active compounds read low 1.06 | locus YNL322C, strain KRE1, active compounds read low 1.01 | locus YOR083W, strain WHI5 (second series), active compounds read low 1 | locus YPL055C, strain LGE1, active compounds read low 0.943 | locus YPL241C, strain CIN2, active compounds read low 1.01
